In PubChem BioAssay (NCI):
The panel holds about 83,000 compounds, 20% with a hit somewhere; the sample as a whole holds those more often.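 Growth was measured after 48 h exposure to one concentration of compound in 96-well plates. Values under 10 count as active.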 Calls of active or inactive are those of the source.

Assays:
Assay in all cases: NCI-60 one-dose screen, 48 h (100 = growth as untreated, 0 = no growth, -100 = all killed)
Details in all cases: 10 µM unless noted
[1] = system: NCI-H226 lung
[2] = system: NCI-H322M lung
[3] = system: HOP-62 NSCLC
[4] = system: NCI-H460 lung
[5] = system: NCI-H522 lung
[6] = system: A549/ATCC NSCLC
[7] = system: 786-0 renal
[8] = system: COLO 205 colon
[9] = system: DU-145 prostate
[10] = system: HOP-92 NSCLC

Measured: growth

Cn1c(SCC(=O)c2cccs2)nc2ccccc2c1=O
inactive: [1] 91.9% | [2] 102% | [3] 85.9% | [4] 98.7% | [5] 87.8% | [6] 99.6% | [7] 98.6% | [8] 111% | [9] 105%

COc1cc(/C=C/C(=O)c2ccccc2)ccc1Oc1nc(NCCO)nc(N2CCOCC2)n1
inactive: [1] 107% | [2] 99.3% | [3] 90.1% | [10] 90.9% | [5] 99.3% | [6] 98.8% | [7] 105% | [8] 116% | [9] 104%

COC(=O)c1ccc(NC(=S)N2CCc3ccc([N+](=O)[O-])cc3C2)cc1O
inactive: [1] 100% | [2] 101% | [3] 91.3% | [4] 114% | [5] 99% | [6] 106% | [7] 109% | [8] 105% | [9] 112%

O=[N+]([O-])c1ccc(O)c2ncccc12
inactive: [1] 48.7% | [2] 39.1% | [3] 19.1% | [4] 10.3% | [5] 21.2% | [6] 27% | [7] 42.4% | [8] 46.5% | [9] 43.3%

C/C(=N/NC(N)=S)c1ccc(Nc2nc(SCC(C)C)nc(-c3ccc(F)cc3)c2C#N)cc1
inactive: [2] 31.4% | [5] 34.1% | [8] 16.8% | [9] 18.9%
active: [1] -16.9% | [3] -11.1% | [4] -62.2% | [6] -2.25% | [7] 4.53%

CN(C)S(=O)(=O)c1oc(-c2ccccc2)nc1C#N
active: [5] -64.7%
inactive: [1] 98.2% | [2] 99.6% | [3] 99.6% | [10] 74.2% | [6] 105% | [7] 66.1% | [8] 75.9% | [9] 34.7%

N[C@@H](Cc1cn(-c2c3ccccc3nc3ccccc23)nn1)C(=O)O
inactive: [1] 103% | [2] 98.3% | [3] 96.6% | [10] 108% | [5] 105% | [6] 102% | [7] 105% | [8] 109% | [9] 105%

Cc1cccc2sc(/N=C(\N)C(Br)Br)nc12
active: [5] -76% | [9] 4.67%
inactive: [1] 42.8% | [2] 48.8% | [3] 67% | [10] 47.6% | [6] 37.4% | [7] 31.6% | [8] 27%

COc1ccc(C(=O)c2cc(C(=O)/C=C/c3c(Cl)cccc3Cl)c3cc(C)ccn23)cc1
inactive: [1] 103% | [2] 98.3% | [3] 98.5% | [5] 91.5% | [6] 99.6% | [7] 100% | [8] 108% | [9] 106%

O=C1c2c(c3c4cccnc4[nH]c3c3ccc4ccccc4c23)C(=O)N1CCO
inactive: [1] 80.7% | [2] 95% | [3] 64.5% | [10] 129% | [5] 52.8% | [6] 78.3% | [7] 84% | [8] 78.4% | [9] 87.2%

O=C1NC(=C(Cl)Cl)/C(=N/S(=O)(=O)N2CCCCC2CC2(C(F)(F)F)N=N2)N1 (stereo unspecified)
active: [10] -51.6% | [5] -59.3% | [7] -24.7% | [8] -17.5%
inactive: [1] 89.7% | [2] 97.9% | [3] 96% | [6] 111% | [9] 74%

O=C(CSc1nc2sc3c(c2c(=O)n1-c1ccc(Cl)cc1)CCCC3)N/N=C/c1ccc(F)cc1
inactive: [1] 113% | [2] 104% | [3] 105% | [10] 97.3% | [5] 100% | [6] 88.1% | [7] 98.9% | [8] 117% | [9] 82.1%

Cc1cccc(/C=C/c2nn3c(-c4ccco4)nnc3s2)c1
inactive: [1] 96.5% | [2] 94.4% | [3] 100% | [10] 119% | [5] 95.2% | [6] 95.3% | [7] 97.6% | [8] 107% | [9] 105%
